Among the data in the supplement of paper PMC6555819 are PBM binding z-score values, retold here.

The first test concerns FXR:RXRa (NR concentration 270 nM, RXRa partner concentration 90 nM). In words: PBM binding z-score (relative to random genomic background probes); higher = stronger binding; sequences stand for … in GC…GCGATTGACAGCGTAGAATGAAGG
The essentials:
(§1)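 Binding buffer was PBS pH 7.4 with 2% milk, 0.02% Triton X-100, 1 mM DTT, 0.2 mg/mL BSA and 0.4 mg/ml salmon testes DNA. In it, ligand-free nuclear receptor dimers were incubated 1 h on custom Agilent 4×180K protein-binding microarrays carrying double-stranded probes. Antibodies against each partner (one per run) detected binding, and z-scores were calculated against random background probes after regression normalization of scanned fluorescence.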
For the sequence CCTAGCAGGCCAGGGTCACACAAGCATTTCGCTT, the PBM binding z-score amounted to 2.57.
On to ATATGTAGGTTATGGGGTCATTCAGTTTGCGCAT, for which the PBM binding z-score stood at 5.54.
On to ACTATTACTTGAGACGAGGGCAACCGATAGGTTG, for which the PBM binding z-score was determined as 0.529.
On the same count and under the same terms, for CCTACTGGGCCATCAAGTCATTGATATCAACGTT the value was -0.198; for TCATAAAGGTAAAGGTGAAAGTCGAACGATATGA, 1.63.
On the same count and under the same terms, the same measure for TCTGCTAGTTCAGTTGGTCAGCTAACGAGCTGCC: -0.661; for TCATATATGTAAACAGGTGAAAGTCCGTAAGTTA: 0.999; for ATTTCTAGGTAACCAAGTTCAGTGAATGCCGAAC: 0.465.
Same read-out and setting: the same measure for ACTAGTTGGTCAGCTGACGTCACACACAATTCGG: 0.0857; for ACAGAAAGGTGAGTGAAGGTAACTCAGCTGGACG: 1.15; for TCTAGTTGGTCACGGAGCTCACACACGACGGGTA: 0.213.
Sequence ATCTCTAGGTAACCATGTTCAGTGAATGCCGAAC came in with a PBM binding z-score of 0.171.
The sequence AGTCAAAGTTCATCTAGGAAACGTAAGATATGCT gave a PBM binding z-score of 6.71.
Same read-out and setting: the same measure for TCTATTAGTTGAAGGGCAACCGCCGAGTCCGTTT: 0.913.
TCAGATAGGTAAACAGGTGAAAGTCCGTAAGTTA displayed a PBM binding z-score of 0.678.
CCGACTGGGGCATAAGGGTACCATAAGCCAGCCC displayed a PBM binding z-score of -0.549.
On the same count and under the same terms, the same measure for ATATCTAGGTTAAGGGTCATTCAGGTTGGTTCGC: 5.3.
The same measure, in the same setting: the same measure for TGTTGTAGATCAATAGAGGTTAAGAAAGTGCGCT: 1.03; for CCTAGTGGGTCAAGGTCACACACGCTATAGGTAC: 5.66; for ACTATGAGTTGACTTAGGGCAACCGATACGACGC: 0.53.
Take GCTGCTAGGTCAATTGATGGTCAGCTAAAGCTCG: the PBM binding z-score amounted to 2.8.
Regarding CCTACTGGGCCATTCAGAGGTCATTGGTCATATG, the PBM binding z-score is 2.52.
Sequence TTACTAAGGTGAAAGGTCGTTGATGCACGCCTTG came in with a PBM binding z-score of 4.62.
As for TCATATAAGTAAATGCTAGGTGAAAGTCCGATCT, the PBM binding z-score was 1.12.
The same measure, in the same setting: for CGTCCAAGGTCAAAGGTCAGTGGAGAGATGACGG the value was 8.17; for GGAACGAGGGCAAAGTTGCTAGCATCTGTCGACG, 0.659.
In turn, CCTGCTAGGTGAATGGTCAGCTAAAGCAGCTCGC showed a PBM binding z-score of -0.48.
The same measure, in the same setting: for CGTCAAAGTTCAATTAAGGTAACGTAAAGCACGC the value was 6.45; for ACTATTAGTTAACTTAGGGCAACCGATACGACGC, 0.0468; for TCTGCTTGGTCAGTTGGTCAGCTAACGAGCTGCC, -0.433.
CCTAATGGGCCAAGGTCATTGATCAGTCAAAGCA: the PBM binding z-score came to 3.25.
On the same count and under the same terms, for ACTGGGAGGACAAAGGTCAGAGCTACGCCAGTGA the value was 4.45; for GCGACTGGGGCAAAGCAGGTTACCAAAAGGTTGG, 0.475.
On the same count and under the same terms, for TCATATAGGTAAAGGTGAAAATCGAACGATATGA the value was 1.01; for ATCTCTAGGTAACAAGTACAGTGAAAGAGAGGAC, 0.404.
Consider CCTCGGTGGACAGAAGGTCAGAGCTGTCCGCTTT, for which the PBM binding z-score was found to be 1.33.
The same measure, in the same setting: for GCTGCTAGGTCAGCTGATGGTCAGCTAAAGCTCG the value was 1.21; for ACTAGTTCGTCAGCTGAGGTCACACACAATTCGG, 3.55.
As to CCTACTGGGCCAAGAAAGGTCATTGATTCAGTGA, the PBM binding z-score came out at 3.31.
TCTGCTAGGACAGTTGGTCAGCTAACGAGCTGCC: the PBM binding z-score was -0.435.

For the next test, the system named is LXRa:RXRa (NR concentration 270 nM, RXRa partner concentration 90 nM). The description is as above. An outline of the steps: as §1
On to CCTAGCAGGCCAGGGTCACACAAGCATTTCGCTT, for which the PBM binding z-score is 2.38.
In turn, ATATGTAGGTTATGGGGTCATTCAGTTTGCGCAT showed a PBM binding z-score of 5.12.
Consider ACTATTACTTGAGACGAGGGCAACCGATAGGTTG, for which the PBM binding z-score worked out at 0.528.
The same measure, in the same setting: the same measure for CCTACTGGGCCATCAAGTCATTGATATCAACGTT: -0.233; for TCATAAAGGTAAAGGTGAAAGTCGAACGATATGA: 1.78; for TCTGCTAGTTCAGTTGGTCAGCTAACGAGCTGCC: -0.0879.
The same measure, in the same setting: for TCATATATGTAAACAGGTGAAAGTCCGTAAGTTA the value was 1.09; for ATTTCTAGGTAACCAAGTTCAGTGAATGCCGAAC, 0.956; for ACTAGTTGGTCAGCTGACGTCACACACAATTCGG, 0.103.
Same read-out and setting: the same measure for ACAGAAAGGTGAGTGAAGGTAACTCAGCTGGACG: 0.894; for TCTAGTTGGTCACGGAGCTCACACACGACGGGTA: 0.0936; for ATCTCTAGGTAACCATGTTCAGTGAATGCCGAAC: 0.321.
The sequence AGTCAAAGTTCATCTAGGAAACGTAAGATATGCT gave a PBM binding z-score of 5.87.
Still for that read-out and setting: the same measure for TCTATTAGTTGAAGGGCAACCGCCGAGTCCGTTT: 0.871.
For the sequence TCAGATAGGTAAACAGGTGAAAGTCCGTAAGTTA, the PBM binding z-score came to 0.827.
Same read-out and setting: for CCGACTGGGGCATAAGGGTACCATAAGCCAGCCC the value was -0.376.
Same read-out and setting: for ATATCTAGGTTAAGGGTCATTCAGGTTGGTTCGC the value was 5.06; for TGTTGTAGATCAATAGAGGTTAAGAAAGTGCGCT, 3.59.
With CCTAGTGGGTCAAGGTCACACACGCTATAGGTAC, the PBM binding z-score was found to be 4.37.
Same read-out and setting: for ACTATGAGTTGACTTAGGGCAACCGATACGACGC the value was 0.591.
Turning to GCTGCTAGGTCAATTGATGGTCAGCTAAAGCTCG, the PBM binding z-score was found to be 2.21.
Regarding CCTACTGGGCCATTCAGAGGTCATTGGTCATATG, the PBM binding z-score worked out at 4.22.
For the sequence TTACTAAGGTGAAAGGTCGTTGATGCACGCCTTG, the PBM binding z-score came out at 4.06.
The same measure, in the same setting: the same measure for TCATATAAGTAAATGCTAGGTGAAAGTCCGATCT: 1.03.
For the sequence CGTCCAAGGTCAAAGGTCAGTGGAGAGATGACGG, the PBM binding z-score came out at 6.91.
The same measure, in the same setting: the same measure for GGAACGAGGGCAAAGTTGCTAGCATCTGTCGACG: 0.547; for CCTGCTAGGTGAATGGTCAGCTAAAGCAGCTCGC: -0.375.
Still for that read-out and setting: for CGTCAAAGTTCAATTAAGGTAACGTAAAGCACGC the value was 5.3; for ACTATTAGTTAACTTAGGGCAACCGATACGACGC, 1.21; for TCTGCTTGGTCAGTTGGTCAGCTAACGAGCTGCC, -0.4.
On the same count and under the same terms, the same measure for CCTAATGGGCCAAGGTCATTGATCAGTCAAAGCA: 3.17.
In turn, ACTGGGAGGACAAAGGTCAGAGCTACGCCAGTGA registered a PBM binding z-score of 4.69.
Sequence GCGACTGGGGCAAAGCAGGTTACCAAAAGGTTGG gave a PBM binding z-score of 0.517.
TCATATAGGTAAAGGTGAAAATCGAACGATATGA came in with a PBM binding z-score of 1.19.
Still for that read-out and setting: the same measure for ATCTCTAGGTAACAAGTACAGTGAAAGAGAGGAC: 0.297; for CCTCGGTGGACAGAAGGTCAGAGCTGTCCGCTTT: 1.62.
For GCTGCTAGGTCAGCTGATGGTCAGCTAAAGCTCG, the PBM binding z-score turned out to be 0.513.
For ACTAGTTCGTCAGCTGAGGTCACACACAATTCGG, the PBM binding z-score was found to be 3.53.
As to CCTACTGGGCCAAGAAAGGTCATTGATTCAGTGA, the PBM binding z-score amounted to 4.19.
TCTGCTAGGACAGTTGGTCAGCTAACGAGCTGCC yielded a PBM binding z-score of -0.527.
